Data as given in PubChem BioAssay (NCI).
The panel holds about 83,000 compounds, 20% with a hit somewhere; the sample as a whole holds those more often.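 The endpoint reported here, percent growth, reads 100 for growth as untreated, 0 for no net growth and -100 for all cells dead.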 The source made the active and inactive calls. How the source made its calls: active means growth percent below 10; inactive means the rest.

How the values were obtained:
Experiment in all cases: NCI-60 one-dose screen, 48 h (100 = growth as untreated, 0 = no growth, -100 = all killed)
Conditions in all cases: 10 µM unless noted
NCI-H23 lung = tested on: NCI-H23 lung
NCI-H226 lung = tested on: NCI-H226 lung
NCI-H322M lung = tested on: NCI-H322M lung
HOP-62 NSCLC = tested on: HOP-62 NSCLC
NCI-H460 lung = tested on: NCI-H460 lung
NCI-H522 lung = tested on: NCI-H522 lung
A549/ATCC NSCLC = tested on: A549/ATCC NSCLC
786-0 renal = tested on: 786-0 renal
COLO 205 colon = tested on: COLO 205 colon
DU-145 prostate = tested on: DU-145 prostate
K-562 leukemia = tested on: K-562 leukemia
MALME-3M melanoma = tested on: MALME-3M melanoma
MDA-MB-231 breast = tested on: MDA-MB-231 breast
RXF 393 renal = tested on: RXF 393 renal
SF-268 CNS = tested on: SF-268 CNS
SF-295 CNS = tested on: SF-295 CNS
SF-539 CNS = tested on: SF-539 CNS
UACC-257 melanoma = tested on: UACC-257 melanoma
M14 melanoma = tested on: M14 melanoma

Measured: growth

COc1cc(NCC(O)CN(CC(C)C)CC(C)C)c2ncccc2c1 (centres undefined)
inactive: NCI-H23 lung 82% | NCI-H226 lung 74.9% | NCI-H322M lung 95.6% | HOP-62 NSCLC 84.8% | NCI-H460 lung 95.4% | NCI-H522 lung 55.9% | A549/ATCC NSCLC 91.6% | 786-0 renal 85% | COLO 205 colon 81% | DU-145 prostate 113% | K-562 leukemia 59.6% | MALME-3M melanoma 89.6% | MDA-MB-231 breast 85.5% | RXF 393 renal 51.5% | SF-268 CNS 98.5% | SF-295 CNS 91.9% | SF-539 CNS 102% | UACC-257 melanoma 77.2% | M14 melanoma 87.7%

CCN(CC)CC(=O)Nc1c(C)ccc(N)c1C
inactive: NCI-H23 lung 101% | NCI-H226 lung 98.4% | NCI-H322M lung 90.2% | HOP-62 NSCLC 94.2% | NCI-H460 lung 108% | NCI-H522 lung 74.4% | A549/ATCC NSCLC 100% | 786-0 renal 93.4% | COLO 205 colon 97.6% | DU-145 prostate 107% | K-562 leukemia 128% | MALME-3M melanoma 90.5% | MDA-MB-231 breast 107% | RXF 393 renal 116% | SF-268 CNS 102% | SF-295 CNS 97% | SF-539 CNS 99.6% | UACC-257 melanoma 105% | M14 melanoma 101%

CCOC(=O)c1cc(N)nc2ccccc12
inactive: NCI-H23 lung 99.2% | NCI-H226 lung 102% | NCI-H322M lung 156% | HOP-62 NSCLC 94.7% | NCI-H460 lung 96.3% | NCI-H522 lung 101% | A549/ATCC NSCLC 122% | 786-0 renal 102% | COLO 205 colon 112% | DU-145 prostate 104% | K-562 leukemia 91.1% | MALME-3M melanoma 139% | MDA-MB-231 breast 107% | RXF 393 renal 109% | SF-268 CNS 91.1% | SF-295 CNS 100% | SF-539 CNS 97.8% | UACC-257 melanoma 115% | M14 melanoma 108%

Fc1ccc(-c2cnc3nonc3n2)c(F)c1
inactive: NCI-H23 lung 88.7% | NCI-H226 lung 102% | NCI-H322M lung 98.4% | HOP-62 NSCLC 93.7% | NCI-H460 lung 107% | NCI-H522 lung 84% | A549/ATCC NSCLC 109% | 786-0 renal 104% | COLO 205 colon 92.5% | DU-145 prostate 100% | K-562 leukemia 68% | MALME-3M melanoma 105% | MDA-MB-231 breast 78% | RXF 393 renal 111% | SF-268 CNS 84.8% | SF-295 CNS 109% | SF-539 CNS 98.6% | UACC-257 melanoma 96.6% | M14 melanoma 97.2%

CC(C)c1cccc(C#N)c1
inactive: NCI-H23 lung 92.8% | NCI-H226 lung 101% | NCI-H322M lung 109% | HOP-62 NSCLC 111% | NCI-H460 lung 103% | NCI-H522 lung 107% | A549/ATCC NSCLC 93.5% | 786-0 renal 102% | COLO 205 colon 115% | DU-145 prostate 104% | K-562 leukemia 109% | MALME-3M melanoma 113% | MDA-MB-231 breast 102% | RXF 393 renal 102% | SF-268 CNS 107% | SF-295 CNS 107% | SF-539 CNS 109% | UACC-257 melanoma 93.4% | M14 melanoma 95.2%

S=C(S)Oc1cccc2cccnc12
inactive: NCI-H23 lung 106% | NCI-H226 lung 102% | NCI-H322M lung 95.2% | HOP-62 NSCLC 110% | NCI-H460 lung 107% | NCI-H522 lung 88.9% | A549/ATCC NSCLC 98.5% | 786-0 renal 103% | COLO 205 colon 111% | DU-145 prostate 105% | K-562 leukemia 90.8% | MALME-3M melanoma 90.9% | MDA-MB-231 breast 111% | RXF 393 renal 119% | SF-268 CNS 109% | SF-295 CNS 110% | SF-539 CNS 118% | UACC-257 melanoma 108% | M14 melanoma 105%

CN(C)c1ccc(/C=C\c2cccc[n+]2C)cc1
inactive: NCI-H23 lung 46.6% | NCI-H226 lung 67.7% | NCI-H322M lung 102% | HOP-62 NSCLC 48% | NCI-H460 lung 69.5% | NCI-H522 lung 30.5% | A549/ATCC NSCLC 20.8% | 786-0 renal 69.3% | DU-145 prostate 70.1% | K-562 leukemia 21% | MALME-3M melanoma 57.4% | MDA-MB-231 breast 73.4% | RXF 393 renal 86.6% | SF-268 CNS 26.7% | SF-295 CNS 19% | SF-539 CNS 58.9% | UACC-257 melanoma 31.7% | M14 melanoma 69.6%
active: COLO 205 colon -35.6%

N/C(=C\C(=O)n1nc(-c2ccccc2)cc1N)c1ccccc1
active: NCI-H522 lung -22.3%
inactive: NCI-H23 lung 58.3% | NCI-H226 lung 73.4% | NCI-H322M lung 65.4% | HOP-62 NSCLC 64% | NCI-H460 lung 36% | A549/ATCC NSCLC 55.1% | 786-0 renal 65% | COLO 205 colon 41.6% | DU-145 prostate 58.2% | K-562 leukemia 25.6% | MALME-3M melanoma 42.6% | MDA-MB-231 breast 51.5% | RXF 393 renal 77.2% | SF-268 CNS 63.8% | SF-295 CNS 44.5% | SF-539 CNS 59.4% | UACC-257 melanoma 58.3% | M14 melanoma 31.6%

COc1ccc(NC(=O)Cn2c(=O)sc3c(-c4ccc(Cl)cc4)cc(-c4ccc(Cl)cc4)nc32)cc1
inactive: NCI-H23 lung 91% | NCI-H226 lung 108% | NCI-H322M lung 95.1% | HOP-62 NSCLC 97.8% | NCI-H460 lung 102% | NCI-H522 lung 70% | A549/ATCC NSCLC 96.7% | 786-0 renal 88.7% | COLO 205 colon 100% | DU-145 prostate 96.7% | K-562 leukemia 85.1% | MALME-3M melanoma 112% | MDA-MB-231 breast 110% | RXF 393 renal 110% | SF-268 CNS 93.1% | SF-295 CNS 95.8% | SF-539 CNS 98% | UACC-257 melanoma 115% | M14 melanoma 94.1%

CCCNCCC(C)=O
inactive: NCI-H23 lung 95.1% | NCI-H226 lung 108% | NCI-H322M lung 119% | HOP-62 NSCLC 106% | NCI-H460 lung 103% | NCI-H522 lung 99.6% | A549/ATCC NSCLC 95.6% | 786-0 renal 110% | COLO 205 colon 108% | DU-145 prostate 122% | K-562 leukemia 98.5% | MALME-3M melanoma 121% | MDA-MB-231 breast 113% | RXF 393 renal 127% | SF-268 CNS 115% | SF-295 CNS 97.1% | SF-539 CNS 114% | UACC-257 melanoma 91.7% | M14 melanoma 105%

c1ccc(-c2ccc(-c3ccccc3)[nH]2)cc1
inactive: NCI-H23 lung 86.5% | NCI-H226 lung 86.5% | NCI-H322M lung 95.6% | HOP-62 NSCLC 105% | NCI-H460 lung 103% | NCI-H522 lung 85.7% | A549/ATCC NSCLC 88.7% | 786-0 renal 96.6% | COLO 205 colon 127% | DU-145 prostate 102% | K-562 leukemia 81.1% | MALME-3M melanoma 96.4% | MDA-MB-231 breast 89.5% | RXF 393 renal 102% | SF-268 CNS 98.6% | SF-295 CNS 109% | SF-539 CNS 93.9% | UACC-257 melanoma 101% | M14 melanoma 110%

COC(=O)c1ccc2c(c1)nc(-c1ccc(Cl)cc1)n2-c1cc(C(C)(C)C)[nH]n1
inactive: NCI-H23 lung 60.7% | NCI-H226 lung 94.3% | NCI-H322M lung 92.5% | HOP-62 NSCLC 116% | NCI-H460 lung 45.1% | NCI-H522 lung 38% | A549/ATCC NSCLC 47.2% | 786-0 renal 46% | COLO 205 colon 112% | DU-145 prostate 85.9% | K-562 leukemia 34.3% | MALME-3M melanoma 14.8% | MDA-MB-231 breast 92% | RXF 393 renal 45.7% | SF-268 CNS 68.5% | SF-295 CNS 43.3% | SF-539 CNS 60.4% | UACC-257 melanoma 62.3% | M14 melanoma 33.8%

CC(C)N(C(=S)SSC(=S)N(C(C)C)C(C)C)C(C)C
inactive: NCI-H23 lung 101% | NCI-H226 lung 109% | NCI-H322M lung 108% | HOP-62 NSCLC 104% | NCI-H460 lung 110% | NCI-H522 lung 75.7% | A549/ATCC NSCLC 95.9% | 786-0 renal 101% | COLO 205 colon 112% | DU-145 prostate 109% | K-562 leukemia 73.3% | MALME-3M melanoma 101% | MDA-MB-231 breast 119% | RXF 393 renal 120% | SF-268 CNS 103% | SF-295 CNS 101% | SF-539 CNS 108% | UACC-257 melanoma 93.4% | M14 melanoma 101%

COc1ccc(/C(C)=N/NC(=O)CSc2nc3ccccc3c(=O)n2CCc2ccc(S(N)(=O)=O)cc2)cc1
inactive: NCI-H23 lung 29.9% | NCI-H226 lung 49% | NCI-H322M lung 32.3% | COLO 205 colon 33.5% | K-562 leukemia 30.4% | RXF 393 renal 29.7% | SF-268 CNS 28.3% | SF-295 CNS 28.5% | SF-539 CNS 14.4% | UACC-257 melanoma 25.9% | M14 melanoma 38.4%
active: HOP-62 NSCLC -0.117% | NCI-H460 lung -29.5% | NCI-H522 lung 9.28% | A549/ATCC NSCLC -26.9% | 786-0 renal -68.1% | DU-145 prostate 1.74% | MALME-3M melanoma -21.4% | MDA-MB-231 breast -10.9%

CCOC(=O)C1C(=O)C=C(c2cc(OC)c(OC)c(OC)c2)CC1c1sc(N(C)Cc2ccccc2)nc1Cl (centres undefined)
inactive: NCI-H23 lung 87.3% | NCI-H226 lung 74.1% | NCI-H322M lung 83.2% | HOP-62 NSCLC 78.3% | NCI-H460 lung 86.3% | NCI-H522 lung 67% | A549/ATCC NSCLC 71.6% | 786-0 renal 85.9% | COLO 205 colon 97.1% | DU-145 prostate 106% | K-562 leukemia 66.4% | MALME-3M melanoma 104% | MDA-MB-231 breast 82.9% | RXF 393 renal 81.5% | SF-268 CNS 73.6% | SF-295 CNS 89.3% | SF-539 CNS 95.6% | UACC-257 melanoma 90.4% | M14 melanoma 92%

CC1=C(O)C(=O)CC1
inactive: NCI-H23 lung 96.3% | NCI-H226 lung 100% | NCI-H322M lung 103% | HOP-62 NSCLC 120% | NCI-H460 lung 109% | NCI-H522 lung 115% | A549/ATCC NSCLC 88.8% | 786-0 renal 105% | COLO 205 colon 116% | DU-145 prostate 112% | K-562 leukemia 106% | MALME-3M melanoma 104% | MDA-MB-231 breast 108% | RXF 393 renal 102% | SF-268 CNS 110% | SF-295 CNS 94.9% | SF-539 CNS 111% | UACC-257 melanoma 97.4% | M14 melanoma 105%
